A selection: hits, their analogues and other compounds. The true share with any hit is near 3.9%.
PHOSPHO1 inh: PubChem AID 1565; Phosphoethanolamine/phosphocholine phosphatase (Homo sapiens), Q8TCT1; recombinant PHOSPHO1, absorbance phosphatase assay; inhibition, % at 13.3 µM; actives 1.1% (n = 290,000); in the data active = inhibition above about 60%
Target sequence (Q8TCT1 whole entry, looked up): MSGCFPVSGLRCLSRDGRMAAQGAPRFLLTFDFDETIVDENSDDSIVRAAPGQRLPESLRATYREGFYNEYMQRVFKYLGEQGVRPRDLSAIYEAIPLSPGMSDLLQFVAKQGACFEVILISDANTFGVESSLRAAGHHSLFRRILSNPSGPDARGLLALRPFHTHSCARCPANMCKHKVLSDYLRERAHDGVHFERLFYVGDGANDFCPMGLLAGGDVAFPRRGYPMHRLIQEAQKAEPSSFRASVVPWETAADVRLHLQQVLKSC
Rtt109 Vps75: inhibitors of C. albicans Rtt109/Vps75 HAT, primary screen, biochemical, ThioGlo CoA-SH fluorescence, plate reader; Histone acetyltransferase RTT109 (Candida albicans (strain SC5314 / ATCC MYA-2876)), …; purified Rtt109/Vps75, 4 h; inhibition, % at 34.9 µM; actives 0.16% (n = 330,000);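 active = inhibition of at least 50% in every replicate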
Target sequence (Q5AAJ8 whole entry, looked up): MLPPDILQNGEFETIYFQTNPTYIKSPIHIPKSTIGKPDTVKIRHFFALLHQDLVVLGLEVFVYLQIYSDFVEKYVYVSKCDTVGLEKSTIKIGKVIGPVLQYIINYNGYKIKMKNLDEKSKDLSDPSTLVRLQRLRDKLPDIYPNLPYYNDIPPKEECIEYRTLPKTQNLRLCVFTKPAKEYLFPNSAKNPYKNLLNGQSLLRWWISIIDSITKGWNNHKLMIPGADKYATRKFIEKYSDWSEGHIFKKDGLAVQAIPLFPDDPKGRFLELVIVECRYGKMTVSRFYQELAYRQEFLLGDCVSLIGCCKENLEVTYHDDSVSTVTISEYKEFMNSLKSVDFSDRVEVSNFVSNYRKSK
SKKanGAS inh: S. pyogenes SKKanGAS growth inhibitors in kanamycin, primary screen, streptokinase expression inhibitor project, SKKanGAS strain, BacTiter-Glo luminescence | 6 h | inhibition, % at 7.5 µM | actives 1.3% (n = 300,000);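 active = mean replicate score, as percent of positive control median, at least 50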;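 note: strain carries kanamycin resistance gene driven by streptokinase promoter and grows in 40 µg/ml kanamycin; loss of luminescence reflects streptokinase promoter inhibition or plain growth inhibition; 0% = median of DMSO wells and 100% = positive control at its reference dose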
Platelet DG rel: inhibitors of platelet dense granule secretion, primary screen, cell-based, MLPCN, human platelets. actives 0.22% (n = 300,000). human platelet-rich plasma, SFLLRN dense granule ATP release, luminescence. inhibition, %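 (compounds screened at 7.5 µM in platelet-rich plasma)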. AID 1663, 2009;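 active = mean replicate score, as percent of positive control, at or above 50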
TPT1 inhibitor: Candida albicans TPT1 enzyme inhibitors, primary screen, biochemical, fluorescence polarization; tRNA 2'-phosphotransferase TPT1 (Candida albicans SC5314); AID 1962, 2009; recombinant caTPT1, FP RNA substrate dephosphorylation; inhibition, % at 5 µM; actives 0.81% (n = 300,000);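 active = inhibition above the mean of all tested compounds plus 3 SD, set per screening campaign, cut at about 24% in these data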;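 note: plate controls were DMSO alone for no effect and ferristatin control at 100 nM for full effect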
WT yeast gro inh: growth inhibition of WT strain, primary screen, mitochondrial fusion inhibitor project, WT and mutant strains, chemical genetic | AID 1362, 2008 | actives 2.1% (n = 190,000) | mitochondrial fusion phenotypic screen | inhibition, % at 10 µM; in the data active = inhibition above about 58%; tested in S. cerevisiae
* = called active by the depositor; ? = inconclusive; . = no result shown.

SMILES	PHOSPHO1 inh	Rtt109 Vps75	SKKanGAS inh	Platelet DG rel	TPT1 inhibitor	WT yeast gro inh
O=C(Nc1ccc(C(O)(C(F)(F)F)C(F)(F)F)cc1)c1ccc(Cl)c([N+](=O)[O-])c1	-2.4	-4.4	2.5	5.5	-1.2	73.8*
CCC(=O)Nc1ccc(NC(=O)CSc2nnc(-c3ccc(O)cc3)n2CC2CCCO2)cc1 (centres undefined)	2.3	1.5	.	.	-3.1	-4.4
COc1cnc(-c2ccccn2)nc1N(C)c1ccccc1	41.5	-2.9	71.5*	3.1	-2.2	.
O=c1[nH]cnc2c1ncn2-c1ccc(N(CCO)CCO)cc1	.	1.6	.	.	.	.
O=c1cc2c(nn1Cc1cccc(Cl)c1)-c1ccccc1CC2	5.5	13.3	24.9	4.5	2.3	80.5*
Cc1cccc(NC(=S)N/N=C/c2ccc([N+](=O)[O-])s2)c1	52.4	7.1	101.1*	.	21.8	9.3
Cc1ccc2nc(-c3ccccc3)c(-c3ccccc3)nc2c1	28.8	-3.2	-3.5	5.6	-2.6	65.1*
O=C(NC(=S)NCc1ccc(Cl)cc1Cl)c1ccco1	.	-11.5	.	.	.	.
CN(Cc1cnc2nc(N)nc(N)c2n1)c1ccc(C(=O)N[C@@H](CCC(=O)O)C(=O)O)cc1	.	-12.2	88.5*	-6.1	-2.2	.
O=C(O)Cc1sc(Nc2ccccc2)nc1-c1ccc(Cl)cc1	-97.9	-1.8	12.6	9.9	-3.1	7.8
CCNc1nc(Sc2ccc(C)cc2)cc(C(F)(F)F)n1	16.2	-2.6	4.3	1.5	1.7	84.7*
COc1ccc(/C=C(\NC(=O)c2ccccc2)C(=O)N/N=C/c2cccnc2)cc1	1.5	-3.4	-1.1	-4.2	-0.2	.
C=CCNC(=S)NN=C1CCCCCCC1	52.7	0.2	0.2	4.2	0.9	59.6*
O=C(NCc1ccccc1F)C(=O)NCC1OCCCN1S(=O)(=O)c1cccs1 (centres undefined)	75.4*	0.3	-2.8	-16.7	0.8	.
Nc1ccc(-c2nc3ccc(C(=O)O)cc3s2)cc1	-13.4	4.6	26.4	14.3	2.5	8.4
O=c1oc2cc(O)ccc2cc1-c1nc2c(s1)CCc1ccccc1-2	13.7	-58.5	.	.	18.9	98.0*
Cc1ccc(NC(=O)CC2CCCC2)c(Br)c1	40.3	2.5	1.6	-28.9	-4.9	.
CC(/C=N/n1c(C2CCCCC2)n[nH]c1=S)=C\c1ccccc1	-171.3	1.1	45.8	1.2	-3.1	89.1*
CC1(c2ccc3c(c2)OCCCO3)NC(=O)N(CC(=O)Nc2cccc(C#N)c2)C1=O (centres undefined)	.	-4.5	.	.	.	.
Cc1ccc(N=c2ssnc2Cl)cc1	101.3*	-4.8	-5.6	21.8	-5.8	7.5
COc1ccccc1-c1n[nH]c(=S)n1-c1ccccc1	89.4*	12.4	-2.9	-6.5	-2.3	-4.5
CN(C(=O)/C(N=Nc1cccc(C(F)(F)F)c1)=C(\O)C(F)(F)F)c1ccccc1	-6.9	-8.6	4.8	4.4	-1.2	70.2*
O=C1/C(=C/c2cccnc2)SC(=S)N1Nc1ccccc1	-5.9	.	-3.1	-11.7	-3.9	.
Cc1cc(C)nc(/N=c2/ssnc2Cl)c1	45.2	1.4	-4.9	-8.5	-1.5	63.1*
Fc1ccc(CNC(=S)Nc2cccc(Cl)c2)cc1	19.6	-4.9	19.5	-0.4	2.5	60.3*
SMILES	PHOSPHO1 inh	Rtt109 Vps75	SKKanGAS inh	Platelet DG rel	TPT1 inhibitor	WT yeast gro inh
Cc1ccccc1N1C(=O)CC(Sc2nnc(-c3ccccc3)o2)C1=O (centres undefined)	81.2*	1.7	-5.2	?	0.4	59.1
Cc1ccc(N2CC(C(=O)Nc3ccc(S(=O)(=O)NCC4CCCO4)cc3)CC2=O)cc1C (centres undefined)	36.2	-3.8	-0.4	-11.9	0.9	.
CC(C)(C)c1ccc(C(=O)NC(=S)NNC(=O)c2cccs2)cc1	6.2	-2.8	103.7*	52.2*	1.8	77.3*
COc1ccc(C)cc1N(CC(=O)N1CCCCCC1)S(=O)(=O)c1ccc(C)cc1	13.7	5.2	0.9	-2.2	-1.0	.
Cc1ccc(C2CC(c3cccs3)=NN2C(=O)c2ccc(Br)o2)cc1 (centres undefined)	20.1	-1.4	88.5*	2.4	4.5	64.2*
CN(C(=O)COC(=O)C1CCN(S(=O)(=O)c2c(Cl)cccc2Cl)CC1)C1CCCCC1	.	4.1	3.0	8.2	-0.3	.
CCc1ccc(OCC(=O)Nc2ccc3c(c2)OCCO3)cc1	20.0	0.9	-6.9	-3.2	-3.7	.
COc1ccc(-c2nn(Cc3ccccc3)cc2C(=O)N2CCN(c3ncccn3)CC2)cc1OC	.	14.1	.	.	.	.
COc1ccc(S(=O)(=O)N2CC3CCCN3c3cc(C(F)(F)F)ccc32)cc1 (centres undefined)	8.1	-7.2	4.9	1.0	1.9	74.8*
COc1ccc(CNCC(O)(c2ccc(Cl)cc2)c2ccc(Cl)cc2)cc1OC	-5.9	-4.0	.	-2.1	2.8	-1.9
CCOc1ccc(OCCC(=O)OCC(=O)N2CCN(S(=O)(=O)c3ccc(C)cc3C)CC2)cc1	.	4.2	.	.	.	.
O=c1[nH]c(S)c(/C=C2\C=Nc3ccccc32)s1	-16.8	.	29.1	-0.1	-11.9	.
CC(NC(=O)c1ccc([N+](=O)[O-])o1)C12CC3CC(CC(C3)C1)C2 (centres undefined)	47.4	8.5	56.6*	-6.0	0.9	.
CCc1n[nH]c(=S)n1/N=C/c1ccccn1	-2.4	0.1	-1.9	-2.2	-1.5	.
NC(=O)c1ccc(N=Cc2c(O)ccc3ccccc23)cc1	.	-0.4	-11.6	16.1	-0.2	.
Cc1cccn2cc(CSc3nnc(Nc4ccc(C(C)C)cc4)s3)nc12	8.6	-0.2	-8.9	6.9	-1.9	67.8*
O=C(COc1ccc(Br)cc1Cl)NC(=S)N1CCc2ccccc21	-6.2	.	32.8	3.4	-3.9	72.1
Cc1nc(Nc2ccccc2)sc1C(=O)c1ccc(F)cc1	-15.3	-1.5	1.2	2.4	-1.1	.
CSc1nc2ccccc2n1Cc1cccc(F)c1	44.2	-6.4	4.4	4.8	-6.2	23.5

Bioassay records as filed in PubChem.
